Screens from PubChem BioAssay.
TEAD-YAP block = TEAD-YAP interaction inhibition; HEK-TIYL cells, TEAD-Gal4/YAP UAS-luciferase luminescence; inhibition, % at 9.12 µM; hit rate 1.4% among 640,000; in the data active means inhibition above about 32%;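 further: 0% = median of test compound wells and 100% = reference inhibitor wells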
GPR151 activ = human GPR151 activation; Q8TDV0; hit rate 1% among 650,000; activation, % at 11.2 µM; PathHunter beta-arrestin GPR151 cells, luminescence; in the data active means activation above about 4.9%;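 further: 0% = median of compound wells and 100% = cells with positive control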
FBW7 activator = human FBW7 E3 ligase activation, primary screen; Q969H0; AlphaScreen FBW7–phospho-cyclin E peptide binding, activator screen; normalized activity (activation), % at 26.1 µM; hit rate 0.13% among 650,000; in the data active means normalized activity above about 1.9%;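 further: purified mutant Fbw7 with reduced substrate affinity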
MITF primary = inhibitors of human MITF; hit rate 0.91% among 650,000; O75030; inhibition, % at 2.6 µM; AlphaScreen MITF homodimerization, bead proximity signal; AID 1259374; in the data active means inhibition above about 50%;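 further: 0% = vehicle wells with protein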
Target sequence (O75030 whole entry, looked up): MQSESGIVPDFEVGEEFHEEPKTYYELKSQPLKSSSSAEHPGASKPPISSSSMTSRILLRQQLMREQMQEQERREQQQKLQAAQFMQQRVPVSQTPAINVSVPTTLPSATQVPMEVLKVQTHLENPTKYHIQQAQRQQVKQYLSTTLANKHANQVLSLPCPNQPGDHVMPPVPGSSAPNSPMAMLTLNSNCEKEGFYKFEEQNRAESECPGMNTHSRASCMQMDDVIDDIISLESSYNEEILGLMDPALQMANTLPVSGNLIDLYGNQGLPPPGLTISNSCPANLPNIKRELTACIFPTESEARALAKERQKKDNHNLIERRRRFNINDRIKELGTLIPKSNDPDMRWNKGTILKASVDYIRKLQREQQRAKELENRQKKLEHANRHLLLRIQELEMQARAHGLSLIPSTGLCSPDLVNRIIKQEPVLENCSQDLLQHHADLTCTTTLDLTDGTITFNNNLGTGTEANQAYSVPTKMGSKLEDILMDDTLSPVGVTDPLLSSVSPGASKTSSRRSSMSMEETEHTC
MITF confirm = confirmation of human MITF inhibitors; shares compounds with MITF primary; AlphaScreen MITF homodimerization, biotin/His-MITF beads; inhibition, % at 2.6 µM; hit rate 16% among 4,700; AID 1259372;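 active means inhibition above a cutoff derived from the DMSO control wells, cut at about 28% in these data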;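 further: 0% = MITF dimer wells with DMSO only; inhibitors lower the bead chemiluminescence by keeping MITF from dimerizing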
AS interf DR = AlphaScreen optical interference, dose response counter-screen. shares compounds with MITF primary. AlphaScreen optical interference counterscreen, cell-free. IC50, µM. hit rate 6% among 480. AID 1259373; call rule not given here
AlphaScreen intf2 = AlphaScreen optical interference, counter-screen; shares compounds with MITF primary; LysRS AlphaScreen counterscreen, signal interference, triplicate; inhibition, % at 2.6 µM; hit rate 7.6% among 4,700; AID 1259376;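 active means inhibition above a cutoff derived from the DMSO control wells, cut at about 30% in these data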
Numbers without * were called inactive; · = no result shown. The list is not random: actives were taken first. Their share in the collection is about 3.4%.

SMILES	TEAD-YAP block	GPR151 activ	FBW7 activator	MITF primary	MITF confirm	AlphaScreen intf2	others
COc1ccc(/C=N/NC(=O)C(C)Nc2ccc(C)cc2)cc1OC (configuration not stated)	-6	0	0	1	·	·
O=C(c1ccncc1)N1CCN(Cc2ccccc2C(F)(F)F)CC1	0	0	0	69*	-12	-5
CCOc1ccc(/C=C/C(=O)Nc2ccc(N3CCOCC3)cc2)cc1	13	0	0	87*	7	14
COc1ccc(CC(=O)Nc2ncc3ccc(-c4cn[nH]c4)cc3c2C#N)cc1	27	-3	0	0	·	·
COc1ccc(NC(=O)C2CC(=O)NC(=Nc3ccc(C)c(C)c3)S2)cc1 (configuration not stated)	5	-1	0	0	·	·
CCOc1cc(CN2CCN(Cc3ccccc3C)CC2)ccc1OC	2	1	0	52*	2	15
CN(Cc1ccccc1)C1CCN(Cc2ccccc2[N+](=O)[O-])CC1	4	0	0	59*	-3	4
O=C(C1CCCN(Cc2ccccc2F)C1)N1CCCCC1 (configuration not stated)	9	-1	0	69*	11	17
CC(C)[C@H]1NC(=O)[C@H]2CN(C(=O)NCc3ccccc3)CCN2C1=O	6	-1	0	70*	68*	-3	AS interf DR=>6.5
COC(=O)c1ccc(C)c(NS(=O)(=O)c2ccc(Br)s2)c1	23	0	0	-5	·	·
COc1ccc(-c2ocnc2C(=O)NCCN2CCCCCC2)cc1OC	3	1	0	14	·	·
O=C(c1ccco1)N1CCN(Cc2ccccc2[N+](=O)[O-])CC1	-12	-1	1	76*	-3	-1
COc1ccc(C(=O)OCC2CC(c3ccccc3)=NO2)cc1OC (configuration not stated)	-7	0	0	-1	·	·
O=C(Nc1ccccc1Br)c1cc(-c2ccccc2Cl)nc2ccccc12	20	-1	0	23	·	·
COc1ccc(C(=O)N2CCN(Cc3ccccc3F)CC2)cc1	-1	-1	0	62*	-10	-4
CN(C)c1cccc(Nc2ncc(C(=O)NC3CC3)s2)c1	-21	0	0	1	·	·
CCC(Sc1nc2ccccc2c(=O)n1Cc1ccccc1OC)C(=O)NCc1cccnc1 (configuration not stated)	-8	-1	0	-2	·	·
CC1=C(C#N)C(c2cc3c(cc2[N+](=O)[O-])OCO3)C2=C(CCCC2=O)N1 (configuration not stated)	11	-1	0	60*	80*	-27	AS interf DR=>6.5
C/C(=N\NC(=O)CNC(=O)C1COc2ccccc2O1)c1ccccc1 (configuration not stated)	10	-1	0	-26	·	·
CCOc1ccc(CN2CCC(C(=O)NCc3ccc(C)cc3)CC2)cc1	12	0	0	54*	8	18
COc1ccc(CCNc2nc(-c3ccc(C(N)=O)cc3)nc3c2ncn3C2CCCCC2)cc1	9	-1	0	-1	·	·
Cc1cc(Cl)c(OCCOCCn2ccnc2)c(Br)c1	-7	2	0	75*	17	20
COc1cccc(CN2CCC(N3CCN(c4ccccc4OC)CC3)CC2)c1	3	-3	0	56*	-4	-3
Cc1ccc(C(=O)Cn2nnc(-c3ccc(N)cc3)n2)cc1	0	-1	0	73*	16	10
CCc1ccc(NC(=O)C2CC=CCC2C(=O)O)cc1 (configuration not stated)	6	0	1	83*	7	8
SMILES	TEAD-YAP block	GPR151 activ	FBW7 activator	MITF primary	MITF confirm	AlphaScreen intf2	others
C/C(CC(=O)Nc1ccccc1C)=N\NC(=O)C(=O)Nc1ccc(C)c(Cl)c1	3	0	0	24	·	·
CC(=O)N(/C=C1\Sc2ccccc2C1=O)c1ccc(I)cc1	-11	0	0	-8	·	·
C=CCNCCCCOc1ccc(C)cc1[N+](=O)[O-]	-2	1	0	75*	-4	0
FC(F)(F)c1ccc(Cn2cnc3c(NC4CCN(Cc5ccccc5)CC4)nc(Cl)nc32)cc1	20	1	0	4	·	·
CCN(CC)c1ccc(Nc2nc(Nc3ccc(N(CC)CC)cc3)nc(Sc3nc4ccccc4s3)n2)cc1	-6	2	0	8	·	·
CC1CCCN(C(=O)C2CCN(Cc3ccccc3F)CC2)C1 (configuration not stated)	6	0	0	67*	-12	-10
O=C1Cc2cc(S(=O)(=O)Nc3ccc(Br)cc3)cc3c2N1CCC3	3	0	0	13	·	·
O=C(c1cnn(-c2ccccc2)n1)N1CCC(Cn2cnc3ccccc32)CC1	8	1	0	58*	16	19
S=C(NCCN1CCCCC1)Nc1ccc2c(c1)OCO2	-1	2	0	11	·	·
CC(=O)NNC(=O)CSc1nnnn1-c1cccc(C(C)=O)c1	4	2	0	73*	4	16
CC1(C)CC(=O)C2=C(C1)Nc1ccc3ncccc3c1C2c1cccc(Cl)c1Cl (configuration not stated)	3	2	0	2	·	·
Cc1ccc(C(C)C)cc1OCCCCn1ccnc1	1	2	0	53*	8	8
CC(=O)C(Cc1ccccc1)NC(=O)CN1CCN(C/C=C/c2ccccc2)CC1 (configuration not stated)	4	-1	0	62*	14	14
Cn1c(=O)n(C)c2cc(NS(=O)(=O)c3ccc(C(C)(C)C)cc3)ccc21	25	1	0	17	·	·
Cc1c(CN2CCN(C3CCN(C(C)C)CC3)C(CCO)C2)cnn1C (configuration not stated)	0	0	0	84*	-3	-9
COc1ccc(CN2CCN(Cc3ccccc3Br)CC2)c(OC)c1OC	-6	-1	0	81*	18	8
CCOc1c(O)ccc(/C=C2\C(=O)Nc3ccc(Br)cc32)c1[N+](=O)[O-]	-1	0	0	65*	2	23
CCN(CC(=O)Nc1cccc(OC)c1)Cc1cc(=O)oc2cc(NC(C)=O)ccc12	8	-1	0	54*	24	-6
Nc1nonc1-c1noc(-c2ccccc2Br)n1	-4	-1	0	77*	8	12
OC1(c2ccc3c(c2)OCCO3)CN(c2ccccc2)C2=[N+]1CCCC2 (configuration not stated)	1	1	0	2	·	·
COc1ccccc1C(=O)Nc1ccc2nc(SCC(C)=O)sc2c1	-43	1	0	6	·	·
CCc1ccc(CN2CCC3(CCC(CNC(=O)c4ccccc4)O3)CC2)cc1 (configuration not stated)	-3	2	0	-14	·	·
c1ccc(Oc2cccc(CN3CCN(Cc4ccccn4)CC3)c2)cc1	2	-1	0	75*	-5	5
Cc1ccc(CNC(=O)CN2CCN(C)CC2)cc1	3	0	0	84*	7	9
CN1C(=O)C(C)(C)c2cc(S(=O)(=O)NCC(=O)NCC(=O)NC3CCCC3)ccc21	2	0	0	-6	·	·
Cc1cc(C(=O)NNC(=S)NC(=O)/C=C/c2ccccc2Cl)n[nH]1	-46	0	0	72*	34*	70*
